Source: PubChem BioAssay (NCI)
This is part of a sample that, as a whole, favours compounds with a hit. Of some 79,000 tested, about 15% had one in any assay. Activity calls are given as the source filed them. No stated cut-off is given here; in the data, active means growth inhibition above about 70%; inactive means the rest.

Assays:
[1] = NCI Yeast Anticancer Drug Screen. Data for the rad52 strain (AID 147);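 further: 0% = growth of vehicle-treated control cultures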; details: S. cerevisiae rad52 mutant growth inhibition, active compounds read high
How it was run: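 Measured: yeast growth inhibition. System: strain with a defined DNA damage repair alteration. Reference: vehicle-treated control cultures.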

[2] = NCI Yeast Anticancer Drug Screen. Data for the wt1 strain (AID 149);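 further: 0% = growth of vehicle-treated wt1 cultures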; details: S. cerevisiae wt1 strain (SPY 50644) growth inhibition, active compounds read high
How it was run: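 wt1 strain grown with compound or vehicle; inhibition taken from the growth difference.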

[3] = NCI Yeast Anticancer Drug Screen. Data for the rad50EPP+ strain (AID 151);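 further: 0% = growth of vehicle-treated control cultures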; details: S. cerevisiae rad50 mutant strain, active compounds read high
How it was run: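 One strain with a rad50 alteration (rad50EPP+) was compound-treated, its growth then compared to that of vehicle controls.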

[4] = NCI Yeast Anticancer Drug Screen. Data for the rad50 strain (AID 155);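 further: 0% = growth of vehicle-only cultures of the same strain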; details: S. cerevisiae rad50 strain growth inhibition, active compounds read high
How it was run: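 DNA repair mutant yeast, compound exposure, growth read-out; inhibition is taken relative to vehicle.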

[5] = NCI Yeast Anticancer Drug Screen. Data for the mec2-1 strain (AID 157); details: S. cerevisiae mec2-1 strain, active compounds read high
How it was run: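 Test agents were screened against the mec2-1 yeast strain, with defined DNA repair or cell cycle alteration. Growth was scored as inhibition against vehicle-only controls.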

[6] = NCI Yeast Anticancer Drug Screen. Data for the rad14 strain (AID 159);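 further: 0% = growth of vehicle-treated control cultures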; details: S. cerevisiae rad14 strain growth inhibition, active compounds read high
How it was run: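 DNA repair-defective yeast, compound-exposed; % growth inhibition derived by comparison with vehicle-treated controls.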

[7] = NCI Yeast Anticancer Drug Screen. Data for the sgs1 mgt1 strain (AID 161);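 further: 0% = growth of cultures given vehicle only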; details: S. cerevisiae sgs1 mgt1 strain, active compounds read high
How it was run: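 Genetically altered yeast, compound exposure, growth inhibition relative to vehicle.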

[8] = NCI Yeast Anticancer Drug Screen. Data for the CLN2oe strain (AID 163);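 further: 0% = growth of vehicle-only control cultures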; details: S. cerevisiae CLN2oe strain, active compounds read high
How it was run: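 Here, growth inhibition in a cell-cycle-altered yeast strain after compound exposure was quantified against vehicle control growth.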

[9] = NCI Yeast Anticancer Drug Screen. Data for the cln2 rad14 strain (AID 165);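 further: 0% = growth equal to vehicle treated cultures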; details: S. cerevisiae cln2 rad14 strain, active compounds read high
How it was run: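 Growth of compound-exposed yeast (cln2 rad14 genotype) measured and expressed as inhibition relative to vehicle.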

[10] = NCI Yeast Anticancer Drug Screen. Data for the bub3 strain (AID 167); details: S. cerevisiae bub3 mutant strain, active compounds read high
How it was run: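 In this screen, a yeast mutant lacking normal mitotic checkpoint function is challenged with compound. Relative growth versus vehicle gives the inhibition value.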

[11] = NCI Yeast Anticancer Drug Screen. Data for the wt2 strain (AID 169);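 further: 0% = growth of vehicle-treated yeast cultures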; details: S. cerevisiae wt2 strain growth inhibition, active compounds read high
How it was run: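 Genetically defined yeast strains from a DNA-repair/cell-cycle panel were used. Compound-exposed yeast growth was measured, and the inhibition was calculated relative to vehicle treatment.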

[12] = NCI Yeast Anticancer Drug Screen. Data for the mlh1 strain (AID 171);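 further: 0% = growth of vehicle-treated control cultures of the same strain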; details: S. cerevisiae mlh1 strain growth inhibition, active compounds read high
How it was run: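 Here the genetically defined yeast mutant is grown with each compound, and the extent to which its growth falls below that of vehicle-exposed cells is reported.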

[13] = NCI Yeast Anticancer Drug Screen. Data for the sgs1 strain (AID 173);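 further: 0% = growth of vehicle-only control cultures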; details: S. cerevisiae sgs1 mutant, active compounds read high
How it was run: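 Relative growth inhibition, referenced to vehicle, was determined in a yeast strain with a defined alteration affecting DNA damage repair or cell cycle control after compound exposure.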

[14] = NCI Yeast Anticancer Drug Screen. Data for the mlh1 rad18 strain (AID 175); details: S. cerevisiae mlh1 rad18 strain growth inhibition, active compounds read high
How it was run: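 In this whole-cell yeast screen, a strain with altered DNA damage repair is challenged with compound, and its growth is measured against matched vehicle-treated controls.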

[15] = NCI Yeast Anticancer Drug Screen. Data for the rad18 strain (AID 177); details: S. cerevisiae rad18 mutant growth inhibition, active compounds read high
How it was run: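 Screen uses a yeast strain with a defined lesion in DNA damage repair; compound effect is read as loss of growth compared to untreated vehicle cultures.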

[16] = at 5.0 µM (retest, dose inferred, filed as 0.5)
[17] = at 50.0 µM (retest, dose inferred, filed as 5.0)

Measured: growth inhibition

O=C(Nc1cccc(C(F)(F)F)c1)Oc1ccc(Cl)cc1C(=O)c1ccccc1
active: [1]; at 11.0 µM 80% | [1]; at 100.0 µM 98% | [2]; at 11.0 µM 76% | [2]; at 33.0 µM 80% | [2]; at 100.0 µM 97% | [3]; at 100.0 µM 96% | [4]; [16] 99% | [4]; at 11.0 µM 90% | [4]; at 33.0 µM 82% | [4]; [17] 97% | [4]; at 50.0 µM 90.4% | [4]; at 100.0 µM 98% | [5]; [16] 100% | [5]; at 11.0 µM 88% | [5]; at 33.0 µM 97% | [5]; [17] 89% | [5]; at 50.0 µM 92.9% | [5]; at 100.0 µM 97% | [6]; at 100.0 µM 97% | [7]; [17] 98% | [7]; at 50.0 µM 92.9% | [8]; at 11.0 µM 74% | [8]; at 33.0 µM 85% | [8]; at 100.0 µM 97% | [9]; [17] 98% | [9]; at 50.0 µM 93% | [10]; at 11.0 µM 83% | [10]; at 33.0 µM 91% | [10]; [17] 96% | [10]; at 50.0 µM 91% | [10]; at 100.0 µM 97% | [11]; at 11.0 µM 91% | [11]; at 33.0 µM 77% | [11]; at 100.0 µM 98% | [12]; at 11.0 µM 88% | [12]; at 33.0 µM 70% | [12]; at 100.0 µM 97% | [13]; at 11.0 µM 82% | [13]; at 33.0 µM 91% | [13]; at 100.0 µM 97% | [14]; [16] 100% | [14]; [17] 93% | [14]; at 50.0 µM 91.2% | [15]; at 11.0 µM 91% | [15]; at 33.0 µM 86% | [15]; at 100.0 µM 98%
inactive: [1]; at 1.2 µM 15% | [1]; at 3.7 µM 17% | [1]; at 33.0 µM 69% | [2]; at 1.2 µM 18% | [2]; at 3.7 µM 13% | [3]; at 1.2 µM 26% | [3]; at 3.7 µM 7% | [3]; at 11.0 µM 34% | [3]; at 33.0 µM 41% | [4]; at 1.2 µM 22% | [4]; at 3.7 µM 17% | [5]; at 1.2 µM 19% | [5]; at 3.7 µM 42% | [6]; at 1.2 µM -3% | [6]; at 3.7 µM -2% | [6]; at 11.0 µM 51% | [6]; at 33.0 µM 64% | [7]; [16] -34% | [8]; at 1.2 µM 24% | [8]; at 3.7 µM 15% | [9]; [16] 31% | [10]; at 1.2 µM 10% | [10]; at 3.7 µM 24% | [10]; [16] 15% | [11]; at 1.2 µM 15% | [11]; at 3.7 µM 6% | [12]; at 1.2 µM 9% | [12]; at 3.7 µM 8% | [13]; at 1.2 µM 24% | [13]; at 3.7 µM 30% | [15]; at 1.2 µM 6% | [15]; at 3.7 µM 21%

CCCCCC#CCOC(=O)C(=[N+]=[N-])P(=O)(c1ccccc1)c1ccccc1
active: [1]; at 100.0 µM 96% | [2]; at 100.0 µM 96% | [4]; [17] 94% | [4]; at 50.0 µM 87.8% | [4]; at 100.0 µM 95% | [5]; [17] 97% | [5]; at 50.0 µM 90.5% | [5]; at 100.0 µM 95% | [6]; at 100.0 µM 94% | [7]; at 50.0 µM 90.8% | [8]; at 100.0 µM 96% | [9]; [17] 96% | [9]; at 50.0 µM 86.7% | [10]; [17] 95% | [10]; at 50.0 µM 89.3% | [10]; at 100.0 µM 95% | [11]; at 100.0 µM 97% | [12]; at 100.0 µM 97% | [13]; at 100.0 µM 98% | [14]; [17] 96% | [14]; at 50.0 µM 87% | [15]; at 100.0 µM 96%
inactive: [1]; at 1.2 µM 7% | [1]; at 3.7 µM 16% | [1]; at 11.0 µM 7% | [1]; at 33.0 µM 10% | [2]; at 1.2 µM 3% | [2]; at 3.7 µM -2% | [2]; at 11.0 µM 3% | [2]; at 33.0 µM -2% | [3]; at 1.2 µM 21% | [3]; at 3.7 µM 13% | [3]; at 11.0 µM 26% | [3]; at 33.0 µM 14% | [3]; at 100.0 µM 6% | [4]; at 1.2 µM 14% | [4]; at 3.7 µM 21% | [4]; [16] -6% | [4]; at 11.0 µM 13% | [4]; at 33.0 µM 13% | [5]; at 1.2 µM 11% | [5]; at 3.7 µM 7% | [5]; [16] -6% | [5]; at 11.0 µM -3% | [5]; at 33.0 µM -4% | [6]; at 1.2 µM -11% | [6]; at 3.7 µM -6% | [6]; at 11.0 µM -9% | [6]; at 33.0 µM -6% | [7]; [16] 8% | [7]; [17] 46% | [8]; at 1.2 µM 7% | [8]; at 3.7 µM 5% | [8]; at 11.0 µM 9% | [8]; at 33.0 µM -1% | [9]; [16] 37% | [10]; at 1.2 µM 1% | [10]; at 3.7 µM 0% | [10]; [16] 8% | [10]; at 11.0 µM -23% | [10]; at 33.0 µM -23% | [11]; at 1.2 µM 4% | [11]; at 3.7 µM 10% | [11]; at 11.0 µM 5% | [11]; at 33.0 µM 5% | [12]; at 1.2 µM 28% | [12]; at 3.7 µM 23% | [12]; at 11.0 µM 26% | [12]; at 33.0 µM 20% | [13]; at 1.2 µM 17% | [13]; at 3.7 µM 21% | [13]; at 11.0 µM 15% | [13]; at 33.0 µM 16% | [14]; [16] 22% | [15]; at 1.2 µM 7% | [15]; at 3.7 µM 8% | [15]; at 11.0 µM 7% | [15]; at 33.0 µM 14%
